The results in this text go back to PubChem BioAssay (NCI).

Among the test systems are NCI-H23 lung; NCI-H226 lung; NCI-H322M lung; HOP-62 NSCLC; NCI-H460 lung; HOP-92 NSCLC; NCI-H522 lung; A549/ATCC NSCLC; 786-0 renal; COLO 205 colon; DU-145 prostate; K-562 leukemia; MALME-3M melanoma; RXF 393 renal; SF-268 CNS; SF-295 CNS; SF-539 CNS; UACC-257 melanoma; M14 melanoma; MDA-MB-231 breast.
What all share (assay): NCI-60 one-dose screen, 48 h (100 = growth as untreated, 0 = no growth, -100 = all killed)
Common to all, as to details: 10 µM unless noted

Structures are written as SMILES. About 83,000 compounds went through this panel and 20% of them were active in at least one assay; those are over-represented in the sample as a whole.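 Growth was measured after 48 h exposure to one concentration of compound in 96-well plates. Values under 10 count as active.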 A number with no mark means an inactive call. The source made the active and inactive calls.

As for `COc1ccc(-c2csc(NC(=O)N3CCN(c4cc5c(cc4F)c(=O)c(C(=O)O)cn5C4CC4)CC3)n2)cc1`, the growth in the assay with NCI-H23 lung was -2.88% (active); with NCI-H226 lung, 18.8%; with NCI-H322M lung, 7.07% (active); in the assay on HOP-62 NSCLC, 20%; in the assay on NCI-H460 lung it was 4.13% (active); in the assay on HOP-92 NSCLC, -25.6% (active). The growth in the assay on NCI-H522 lung was -13.9% (active); with A549/ATCC NSCLC, 3.2% (active); in the assay on 786-0 renal, 20.7%; in the assay on COLO 205 colon it was 9.52% (active); with DU-145 prostate it was 10.6%; with K-562 leukemia it was 11.7%. The growth in the assay on MALME-3M melanoma was -11.4% (active); in the assay on RXF 393 renal it was 34.4%; in the assay on SF-268 CNS it was 20%; with SF-295 CNS, -4.61% (active); in the assay with SF-539 CNS, 20.6%; in the assay on UACC-257 melanoma, -17.6% (active). Besides, the growth in the assay with M14 melanoma was 9.8% (active).
Turning to `COc1ccc2sc3c(NCCCNCCO)nc4ccccc4c3c(=O)c2c1`, the growth in the assay with NCI-H23 lung was 63.6%; with NCI-H226 lung, 98%; in the assay on NCI-H322M lung, 72.8%; with HOP-62 NSCLC it was 77.3%; with NCI-H460 lung it was -71.1% (active); in the assay on HOP-92 NSCLC, 31.2%. In addition, the growth in the assay with A549/ATCC NSCLC is 62.6%; with 786-0 renal it was 63%; with COLO 205 colon it was -35.4% (active); in the assay on DU-145 prostate, 41%; in the assay with K-562 leukemia it was -28.2% (active); in the assay with MALME-3M melanoma it was 85.9%. Besides, the growth was -12.9% (active) in the assay on MDA-MB-231 breast; 52.3% in the assay with RXF 393 renal; 50.8% with SF-268 CNS; 85.7% with SF-295 CNS; 45.5% with SF-539 CNS; 92.3% in the assay with UACC-257 melanoma. Further, in the assay on M14 melanoma, the growth was -66.6% (active).
For `C=CCNc1ccc2c3c(cccc13)C(=O)N(N1C(=O)c3cccc4cccc(c34)C1=O)C2=O`, the growth in the assay on NCI-H23 lung was 91.9%; with NCI-H226 lung, 93.9%; with NCI-H322M lung, 102%; in the assay with HOP-62 NSCLC, 96.3%; in the assay on NCI-H460 lung, 102%; with HOP-92 NSCLC it was 98.7%. Also, the growth was 98.2% in the assay on A549/ATCC NSCLC; 104% with 786-0 renal; 117% with COLO 205 colon; 109% in the assay with DU-145 prostate; 103% in the assay on K-562 leukemia; 110% in the assay on MALME-3M melanoma. The growth with MDA-MB-231 breast is 108%; in the assay with RXF 393 renal, 104%; with SF-268 CNS it was 98.1%; with SF-295 CNS, 102%; in the assay on SF-539 CNS, 99.8%; in the assay on UACC-257 melanoma, 98.5%. Further, the growth in the assay on M14 melanoma was 102%.
With `CC/C=C\C[C@@H]1C/C=C2/C(=O)C=C[C@H]2C/C=C\CCCC(=O)O1`, the growth was -32.1% (active) in the assay with NCI-H23 lung; -20% (active) in the assay with NCI-H226 lung; -54.5% (active) in the assay on NCI-H322M lung; -14% (active) in the assay with HOP-62 NSCLC; -48.6% (active) in the assay with NCI-H460 lung; -25.8% (active) with HOP-92 NSCLC. Also, the growth is -26.7% (active) in the assay with A549/ATCC NSCLC; -88.4% (active) in the assay with 786-0 renal; -64.2% (active) in the assay on COLO 205 colon; -66.8% (active) in the assay on DU-145 prostate; -0.441% (active) in the assay on K-562 leukemia; -41.1% (active) in the assay on MALME-3M melanoma. Also, the growth was -80.6% (active) in the assay with RXF 393 renal; -57.6% (active) in the assay on SF-268 CNS; -18.1% (active) in the assay with SF-295 CNS; -64.3% (active) in the assay on SF-539 CNS; -41.7% (active) with UACC-257 melanoma; -48.8% (active) in the assay on M14 melanoma.
Take `Cc1ccc(C(CC(=O)O)c2c(C)[nH][nH]c2=O)cc1` (stereo unspecified): the growth was 95.3% in the assay on NCI-H23 lung; 102% in the assay with NCI-H226 lung; 104% in the assay with NCI-H322M lung; 97.9% in the assay with HOP-62 NSCLC; 108% in the assay with NCI-H460 lung; 118% in the assay on HOP-92 NSCLC. Also, the growth in the assay with A549/ATCC NSCLC was 105%; with 786-0 renal, 96%; in the assay on COLO 205 colon, 113%; in the assay on DU-145 prostate, 106%; in the assay with K-562 leukemia, 90.8%; with MALME-3M melanoma, 99.4%. In addition, the growth in the assay with MDA-MB-231 breast was -33.1% (active); in the assay on RXF 393 renal, 102%; in the assay with SF-268 CNS, 94.9%; in the assay on SF-295 CNS, 102%; with SF-539 CNS, 97%; in the assay with UACC-257 melanoma it was 104%. Also, the growth with M14 melanoma was 96.7%.
For the compound `N#C/C(=C\c1cccc2cnccc12)n1nnc2cccc(F)c21`, the growth was 27.7% in the assay with NCI-H23 lung; 62.6% in the assay on NCI-H226 lung; 89.9% in the assay with NCI-H322M lung; 53.2% in the assay on HOP-62 NSCLC; 35.5% in the assay on NCI-H460 lung; -25% (active) with HOP-92 NSCLC. In addition, the growth is 86.6% in the assay on A549/ATCC NSCLC; 56.4% in the assay on 786-0 renal; 34.3% in the assay with COLO 205 colon; 2.26% (active) in the assay with DU-145 prostate; 11.9% in the assay with K-562 leukemia; 22.6% with MALME-3M melanoma. Further, the growth in the assay with MDA-MB-231 breast is 31.7%; in the assay with RXF 393 renal, -2.13% (active); in the assay with SF-268 CNS it was 67.4%; with SF-295 CNS, 93.4%; with SF-539 CNS, 36.6%; in the assay with UACC-257 melanoma, 52.1%. In addition, the growth in the assay with M14 melanoma was 35.1%.
Consider `c1ccc(-c2nc3nonc3nc2-c2ccccc2)cc1`, for which the growth in the assay with NCI-H23 lung is 52.4%; in the assay on NCI-H226 lung, 69.2%; in the assay with NCI-H322M lung, 81.7%; in the assay on HOP-62 NSCLC, 79%; in the assay on NCI-H460 lung, 62.8%; in the assay on HOP-92 NSCLC, 78%. The growth in the assay with A549/ATCC NSCLC was 76.7%; with 786-0 renal, 73.8%; in the assay on COLO 205 colon, 82.6%; in the assay on DU-145 prostate, 68.2%; in the assay with K-562 leukemia it was 52.4%; in the assay on MALME-3M melanoma, 55.4%. The growth in the assay on MDA-MB-231 breast was 43.9%; in the assay on RXF 393 renal it was 51.1%; in the assay with SF-268 CNS it was 62.9%; in the assay with SF-295 CNS, 72.3%; in the assay with SF-539 CNS, 79.1%; in the assay with UACC-257 melanoma, 63.3%. Besides, the growth in the assay with M14 melanoma is 84.9%.
As to `CCc1cccc2c3c(sc12)C(c1ccc(F)cc1)C(C#N)=C(N)O3` (stereo unspecified), the growth in the assay with NCI-H23 lung was 33.6%; in the assay with NCI-H226 lung, 29.1%; with NCI-H322M lung, 57.7%; in the assay on HOP-62 NSCLC, 48.7%; in the assay on NCI-H460 lung, 12.9%; with HOP-92 NSCLC it was 78.9%. Moreover, the growth with A549/ATCC NSCLC is 31.9%; in the assay on 786-0 renal, 30%; with COLO 205 colon, 5.48% (active); in the assay on DU-145 prostate, 24.5%; in the assay on K-562 leukemia, 12.4%; in the assay on MALME-3M melanoma, 75.9%. The growth in the assay with MDA-MB-231 breast is 21.1%; with RXF 393 renal it was 1.43% (active); with SF-268 CNS it was 54.5%; with SF-295 CNS, 8.12% (active); in the assay on SF-539 CNS it was 2.76% (active); in the assay with UACC-257 melanoma, 74.2%. For the same compound, the growth in the assay with M14 melanoma is 19.2%.
